Screening results as filed in PubChem.
Only a selection was taken, and hits are over-represented in it overall.
PD-1 reversal – activators reversing PD-1 mediated T-cell inhibition. primary human CD4 T cells, PD-L1 beads, CellTiter-Glo 96 h. activation, % (test concentration not listed). 29,000 tested, under 10 active. AID 2316; call rule not given here;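 further: 0% = median vehicle wells and 100% = positive control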
STK33 kin inh – inhibitors of human STK33 kinase; ADP-Glo luminescence, MBP substrate; hit rate 0.44% among 27,000; Q9BYT3; inhibition, % at 12.5 µM; in the data active means inhibition above about 20%
Target sequence (Q9BYT3 whole entry, looked up): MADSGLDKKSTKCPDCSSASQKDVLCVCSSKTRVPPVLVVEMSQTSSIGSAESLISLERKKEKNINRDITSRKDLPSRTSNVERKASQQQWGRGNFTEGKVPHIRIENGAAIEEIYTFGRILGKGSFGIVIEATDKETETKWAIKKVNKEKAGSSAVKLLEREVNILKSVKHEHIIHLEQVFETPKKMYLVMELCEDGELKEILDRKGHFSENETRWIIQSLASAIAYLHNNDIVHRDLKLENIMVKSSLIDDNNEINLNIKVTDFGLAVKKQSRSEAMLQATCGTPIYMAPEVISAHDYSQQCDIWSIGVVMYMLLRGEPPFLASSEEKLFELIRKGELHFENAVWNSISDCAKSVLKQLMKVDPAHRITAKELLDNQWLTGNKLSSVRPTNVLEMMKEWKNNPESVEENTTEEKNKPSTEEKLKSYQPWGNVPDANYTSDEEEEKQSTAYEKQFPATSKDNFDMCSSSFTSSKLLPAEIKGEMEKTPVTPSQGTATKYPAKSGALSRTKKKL
NOMO-1 viab – STK33 inhibitor candidate reducing NOMO-1 cell viability. NOMO-1 AML viability, CellTiter-Glo luminescence, 72 h. inhibition, % (test concentration not listed). hit rate 7.5% among 37,000. AID 2330; in the data active means inhibition above about 80%
* marks the source's active call; other numbers are inactive results; ? = inconclusive; nt = no result given.

SMILES	PD-1 reversal	STK33 kin inh	NOMO-1 viab
O=C1c2cccc3cccc(c23)C(=O)N1CCCSc1nnc(-c2ccncc2)n1-c1ccccc1	-2	6	30
C[C@@H]1CN([C@@H](C)CO)C(=O)c2cc(NC(=O)Nc3ccc4c(c3)OCO4)ccc2O[C@H]1CN(C)Cc1ccc(-c2ccccc2)cc1	2	nt	116*
O=C(COc1ccc([N+](=O)[O-])cc1)Nc1ccccc1N1CCN(C(=O)c2ccc(Cl)cc2)CC1	nt	-2	35
C[C@H](CO)N1C[C@H](C)[C@H](CN(C)Cc2ccc(C(=O)Nc3ccccc3N)cc2)Oc2c(NS(=O)(=O)c3ccc(Cl)cc3)cccc2C1=O	-1	nt	121*
COc1ccc(S(=O)(=O)N(C)CC(=O)NC2CCCCC2)cc1C	-1	1	12
C[C@H]1CN([C@@H](C)CO)C(=O)c2cccc(NC(=O)c3ccc(-c4nccs4)cc3)c2O[C@H]1CN(C)CC1CCCCC1	-1	nt	4
CCc1cc(C(=O)OC)c(NC(=O)c2cc(-c3cccnc3)nc3ccc(Br)cc23)s1	1	4	89*
C[C@@H]1CN([C@@H](C)CO)C(=O)Cc2cc(NC(=O)CCCN(C)C)ccc2O[C@@H]1CN(C)Cc1ccc(Oc2ccccc2)cc1	nt	6	21
CCc1ccc(/C=N/n2c(C)nnc2-n2nc(C)cc2C)cc1	1	nt	2
COc1cc(OC)c(NC(=O)CS(=O)(=O)c2ccccc2)cc1Cl	nt	1	10
O=C(Nc1ccc(OCc2nc3ccccc3s2)cc1)c1ccc(Cl)cc1	-1	-2	18
COc1ccc(Cl)cc1N(CC(=O)Nc1cc(Cl)ccc1C)S(C)(=O)=O	nt	-4	-11
O=C(Nc1ccccc1)OC1CCCC1	0	nt	36
C=C1CCC2C(C(=O)O)=COC(O[C@@H]3O[C@H](CO)[C@@H](O)[C@H](O)[C@H]3O)C12 (stereo not given in full)	1	1	3
C[C@H](CO)N1C[C@H](C)[C@H](CN(C)C(=O)Nc2ccc(C(F)(F)F)cc2)Oc2ccc(NC(=O)Nc3cccc4ccccc34)cc2CC1=O	nt	5	46
COc1ccc(C)cc1S(=O)(=O)N(C)CC(=O)O	1	0	13
C[C@H]1CN([C@@H](C)CO)C(=O)c2cc(NC(=O)Nc3ccc4c(c3)OCO4)ccc2O[C@@H]1CN(C)Cc1ccc(-c2ccccc2)cc1	0	6	112*
COc1cc(CO)c(CC(=O)NN)cc1OC	0	nt	-3
COc1ccc(NC(=O)Nc2ccc3c(c2)CC(=O)N([C@@H](C)CO)C[C@H](C)[C@@H](CN(C)Cc2ccc(Cl)c(Cl)c2)O3)cc1	nt	0	46
CCOC(=O)CSc1ncc(-c2ccccc2)nn1	1	5	-22
C[C@@H]1CN([C@@H](C)CO)C(=O)Cc2cc(NC(=O)Nc3ccc(C(F)(F)F)cc3)ccc2O[C@@H]1CN(C)C(=O)Nc1ccc2c(c1)OCO2	nt	nt	125*
C[C@H]1CN([C@@H](C)CO)C(=O)Cc2cc(NC(=O)Cc3ccccc3)ccc2O[C@@H]1CN(C)Cc1ccc(-c2ccccc2)cc1	0	6	43
Cc1cc(=O)oc2cc(OC(C)C(=O)Nc3sc4c(c3C(N)=O)CCCC4)ccc12 (stereo not given)	nt	6	5
COc1ccc(C2=Nc3ccccc3SC(c3ccccc3)C2)cc1 (stereo not given)	-1	nt	113*
CCOC(=O)N1N=C(C)CC1(O)c1cccnc1 (stereo not given)	1	-2	3
SMILES	PD-1 reversal	STK33 kin inh	NOMO-1 viab
Cc1ccc(S(=O)(=O)N(C)C[C@H]2Oc3ccc(NC(=O)Nc4ccc(C(F)(F)F)cc4)cc3CC(=O)N([C@H](C)CO)C[C@H]2C)cc1	-3	3	115*
CC1CCC(O)C2C=CC(C)(O)C(C)(C(=O)CCO)C12 (stereo not given)	0	-7	6
C[C@H](CO)N1C[C@H](C)[C@@H](CN(C)Cc2ccc(Oc3ccccc3)cc2)Oc2c(NC(=O)c3nc4ccccc4s3)cccc2C1=O	-2	nt	87*
COc1ccc(CN(C)C[C@H]2Oc3ccc(NC(=O)Nc4ccccc4)cc3C(=O)N([C@H](C)CO)C[C@H]2C)cc1	nt	nt	37
CCOC(=O)c1ccc(NC(=O)CSc2nc3ccccc3c(=O)[nH]2)cc1	nt	2	nt
Cc1ccc(S(=O)(=O)N(C)C[C@@H]2Oc3c(NC(=O)Nc4ccc(C(F)(F)F)cc4)cccc3C(=O)N([C@@H](C)CO)C[C@@H]2C)cc1	-1	nt	39
COC(=O)C[C@H]1C(C)(C)C(=O)[C@@H]2CC3=C4CC(=O)O[C@@H](c5ccoc5)[C@]4(C)CCC3[C@@]1(C)C2=O (stereo not given in full)	nt	2	-15
CCOC(=O)C1CCCN(Cc2ccccc2)C1 (stereo not given)	0	nt	6
C[C@H]1CN([C@@H](C)CO)C(=O)c2cc(NS(=O)(=O)c3cccs3)ccc2O[C@H]1CN(C)Cc1ccc(C(=O)Nc2ccccc2N)cc1	0	nt	71
Cc1ccccc1NC(=O)CC(C(=O)O)N1CCOCC1 (stereo not given)	3	3	-14
COc1ccc(S(=O)(=O)Nc2cccc3c2O[C@@H](CN(C)Cc2ccc(C(=O)Nc4ccccc4N)cc2)[C@H](C)CN([C@H](C)CO)C3=O)cc1	-2	nt	72
O=c1cc(-c2ccccc2)oc2cc(O)ccc12	-1	17	-7
C[C@H](CO)N1C[C@H](C)[C@H](CN(C)Cc2ccc(C(=O)Nc3ccccc3N)cc2)Oc2ccc(NS(=O)(=O)c3ccccc3)cc2C1=O	-1	nt	109*
COc1cccc(OCC(=O)Nc2ccc(Sc3ccc([N+](=O)[O-])cc3)cc2)c1	0	-4	25
C[C@@H]1CN([C@@H](C)CO)C(=O)c2cccc(NC(=O)Nc3ccc(C(F)(F)F)cc3)c2O[C@@H]1CN(C)Cc1ccc(C(F)(F)F)cc1	-3	nt	?
COC(=O)CC1=CC(C)(CC(=O)OC)C(C#N)(C#N)C(N)=C1C#N (stereo not given)	-2	nt	37
Cc1ccc(S(=O)(=O)Nc2ccc3c(c2)C(=O)N([C@@H](C)CO)C[C@H](C)[C@H](CN(C)Cc2ccc(-c4ccccc4)cc2)O3)cc1	1	4	56
COC1OC(OC)C(O)(CC[C@@]2(O)[C@H](C)C[C@@H](O)C3[C@@](C)(CO)CCC[C@]32C)C1O (stereo not given in full)	0	0	82*
COC(=O)c1c(-c2c(Cl)cccc2Cl)noc1NC(=O)NCc1ccccc1	-1	nt	104*
C[C@@H]1CCCCO[C@@H](CN(C)Cc2ccc(C(F)(F)F)cc2)[C@@H](C)CN([C@H](C)CO)C(=O)c2cc(NC(=O)c3ccccc3)ccc2O1	0	6	93*
C[C@@H]1CN([C@@H](C)CO)C(=O)c2cc(NC(=O)Nc3ccc(C(F)(F)F)cc3)ccc2O[C@H]1CN(C)Cc1ccc2c(c1)OCO2	-3	nt	59
C[C@H](CO)N1C[C@H](C)[C@H](CN(C)S(=O)(=O)c2ccc(Cl)cc2)Oc2c(NC(=O)c3nc4ccccc4s3)cccc2C1=O	-1	nt	93*
CC(NS(=O)(=O)c1ccc(Cl)cc1)C(=O)Nc1cc(Cl)ccc1Oc1ccccc1 (stereo not given)	-2	-1	37
O=C1O[C@@H](c2ccccc2)[C@@H](c2ccccc2)N2[C@@H](c3ccc(OCCO)cc3)[C@]3(C(=O)Nc4ccc(C#CC5=CCCCC5)cc43)[C@@H](C(=O)N3CCCCCCC3)[C@H]12	nt	21*	nt
C[C@H]1CN([C@@H](C)CO)C(=O)c2cccc(NS(=O)(=O)c3ccc(Cl)cc3)c2O[C@H]1CN(C)Cc1ccc(-c2ccccc2)cc1	-5	nt	84*
O=C(O)CC(C(=O)Nc1cc(C(F)(F)F)cc(C(F)(F)F)c1)C1=CCCCC1 (stereo not given)	0	nt	16
Nc1ccc(C(=O)CC2(O)C(=O)Nc3ccc(F)cc32)cc1 (stereo not given)	0	0	22
